Screening data as filed in PubChem.
Pf growth 96h: P. falciparum growth inhibition at 96 hour, primary screen for plastid delayed-death inhibitors; Potency, µM (series often up to 28.7 µM), inactives show at the top dose activity change, negative = inhibition, usual class: inhibitors; P. falciparum luciferase reporter growth, 96 h; 320,000 tested, 6.9% active; AID 504834; further: potency means the concentration at half of the fitted maximal effect; on the % scale 0 is the no-effect control and ±100 the full control effect
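Compounds incubated with erythrocytes infected by luciferase-expressing P. falciparum (2% hematocrit, 0.05% parasitemia final) for 96 hours, 37 C in 5% CO2. Growth inhibition scored as decreased luciferase luminescence.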
LmPK inhibitor: blocks Leishmania mexicana pyruvate kinase activity | Q27686 | purified LmPK, Kinase-Glo ATP luminescence, 1 h | Potency, µM (top dose mostly 57.5 µM), for the others: at the top dose activity change, negative = inhibition, most hits filed as inhibitors | 290,000 tested, 0.37% active; further: potency means the concentration at half of the fitted maximal effect; on the % scale 0 is the no-effect control and ±100 the full control effect
Target sequence (Q27686 whole entry, looked up): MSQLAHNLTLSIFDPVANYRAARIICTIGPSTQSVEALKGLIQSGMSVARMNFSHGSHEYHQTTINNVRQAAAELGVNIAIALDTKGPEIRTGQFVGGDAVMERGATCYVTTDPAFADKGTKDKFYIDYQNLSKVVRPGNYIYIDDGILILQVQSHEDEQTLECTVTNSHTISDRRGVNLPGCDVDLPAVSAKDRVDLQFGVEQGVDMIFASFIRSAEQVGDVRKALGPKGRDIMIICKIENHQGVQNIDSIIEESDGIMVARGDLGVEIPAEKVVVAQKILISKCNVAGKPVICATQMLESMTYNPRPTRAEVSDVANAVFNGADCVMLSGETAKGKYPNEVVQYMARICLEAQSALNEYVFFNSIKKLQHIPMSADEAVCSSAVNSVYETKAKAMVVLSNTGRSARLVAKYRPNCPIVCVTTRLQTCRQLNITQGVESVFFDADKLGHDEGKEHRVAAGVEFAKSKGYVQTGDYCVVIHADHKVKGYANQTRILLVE
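Screened at intermediate enzyme activity to detect both inhibitors and activators: LmPK at 0.1 nM, with a 0.5 nM enzyme column as activation reference. PEP 0.5 mM, ADP 0.1 mM; ATP detected by luminescence after 1 h.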
CHX counter: counter-screen hit for Shiga toxin inhibitors, cycloheximide; cell reporter, cycloheximide protein synthesis inhibition counterscreen; max response, %; 300,000 tested, 12% active; in the data active means max response mostly above about 13%, no sharp cut-off; inactive means mostly below about 14%; further: read at 38.3 µM for the half of the compounds with a filed dose; 0% is about no effect
Shiga toxin inh: Shiga toxin inhibition. Vero cells, Shiga toxin protein synthesis inhibition reporter. inhibition, % at 38.7 µM. 290,000 tested, 9.2% active; in the data active means inhibition mostly above about 28%, no sharp cut-off; inactive means mostly below about 43%; further: 0% is about no effect
Pf growth 48h: P. falciparum growth inhibition at 48 hours (one generation); P. falciparum luciferase growth in erythrocytes, 48 h; Potency, µM (highest dose often 28.7 µM), without a hit: at the highest dose activity change, negative = inhibition, actives largely listed as inhibitors; 310,000 tested, 5.9% active; further: potency means the concentration at half of the fitted maximal effect; on the % scale 0 is the no-effect control and ±100 the full control effect
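Erythrocytes infected with P. falciparum carrying an integrated firefly luciferase reporter (2% hematocrit, 0.1% parasitemia final) were exposed to compounds in RPMI 1640 with 0.5% Albumax at 37 C, 5% CO2. Growth inhibition was scored as reduced luminescence.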
An asterisk follows results filed as active; i = inactive; u = inconclusive; x = no result shown. Sampled rows, rich in hits. Any-hit rate of the full collection: about 22%. Unless noted, the call rests on the fitted dose curve; in most records, active means well fitted inhibition curve with a large enough effect; inconclusive means small, poorly fitted or top-dose-only effect, or another doubt; inactive means no such curve, though single readings can be large or run the other way.

SMILES	Pf growth 96h	LmPK inhibitor	CHX counter	Shiga toxin inh	Pf growth 48h
CC1(C)CC(=O)c2sc(NS(=O)(=O)c3ccc([N+](=O)[O-])cc3)nc2C1	u	5.6%	46.4*	-6.8	-21.2%
Cc1ccc(C(=O)NCc2cccnc2)cc1S(=O)(=O)Nc1ccccc1	-0.4%	2.8%	0.9	7.5	-6.5%
CC1=CC(C)C2(COC(c3ccc[n+](C)c3)OC2)C(C)C1 (centres undefined)	10.4µM*	-5.2%	7.0	24.5	u
Cn1c(CNC(=O)CCNC(=O)c2ccccc2F)cc(=O)n(C)c1=O	26.4%	3.4%	-3.9	-2.5	18.1%
COc1ccc(NC(=O)CC2C(=O)N(c3cccc(OC)c3)C(=O)N2CCC(C)C)cc1 (centres undefined)	11.7µM*	4.9%	-1.4	-16.0	x
CCn1ncc(Br)c1C(=O)Nc1ccc2c(c1)OCCO2	16.1%	-16.2%	69.9*	98.7*	134.1%
COc1ccccc1NS(=O)(=O)c1cc(NC(=O)c2ccc(=O)[nH]c2)ccc1N1CCOCC1	11.7µM*	-2.9%	-5.7	-8.8	u
Cc1ccc(-c2cnc(NC(=O)c3cccc(Br)c3)s2)c(C)c1	7.5%	2.3%	-1.9	13.2	u
O=C(N/N=C/C=C/c1ccccc1)c1ccncc1	18.3%	-1.1%	0.3	-19.8	28.0%
COc1cc(OC)cc(C(=O)NNC(=O)CN2C(=O)NC(C)(c3ccc(C)cc3)C2=O)c1 (centres undefined)	23.1%	x	x	x	1.6%
Cc1nc(-c2cccc(NC(=O)c3cc4cc(Br)ccc4oc3=O)c2)cs1	u	6.5%	4.6	-8.9	u
CSC1=C(C#N)C(c2ccc(C)s2)CC(=O)N1 (centres undefined)	2.33µM*	0.9%	-2.1	-20.6	12.2%
CC1CCCN(C(=O)c2ccc(-c3ccccc3Cl)o2)C1 (centres undefined)	112.0%	x	x	x	127.1%
CNC(=O)c1ccc2c(c1)nnn2C	27.4%	-0.2%	-5.2	-3.9	16.9%
Cc1ccc(C(=O)OCC(=O)Nc2ccc(C(N)=O)cc2)s1	19.6%	x	x	x	u
CCCCCCn1c(N2CCN(c3ccccc3)CC2)nc2c1c(=O)n(C)c(=O)n2C	x	4.6%	0.9	-7.6	6.57µM*
CN1C(=S)SC(C)(C)C1N(O)C(=O)Nc1ccc(Cl)cc1 (centres undefined)	3.7%	0.6%	15.8	5.2	u
Cc1cccc(NC(=O)c2nc[nH]c2C(=O)N[C@@H](Cc2ccccc2)C(=O)OC(C)(C)C)c1	11.7µM*	3.6%	-3.5	-7.6	u
CC[C@@H](C)C(NC(=O)OC(C)(C)C)c1cn([C@@H](Cc2ccc(O)cc2)C(=O)N2CCN(C(=O)OC(C)(C)C)CC2)nn1 (some centres undefined)	8.28µM*	2.1%	-1.7	14.9	11.0%
O=C(Nc1ccc2nc3n(c(=O)c2c1)CCCC3)c1ccccc1F	u	-0.9%	31.3*	69.6*	-10.1%
Cc1nnc(NC(=O)NC(C)N2C(=O)C3C4C=CC(C4)C3C2=O)s1 (centres undefined)	-25.8%	-2.3%	0.9	-15.9	2.62µM*
CCOC(=O)c1cc2sc(C)cc2n1CC(=O)Nc1cccc(C)c1C	10.5%	5.3%	-1.3	0.3	u
CCn1cc(C(=O)N[C@H](C(=O)NCCO)C(C)C)c(=O)c2cc3c(cc21)OCO3	-1.1%	-1.4%	-0.4	-15.1	-7.1%
NC(=O)COC(=O)c1ccccc1Nc1ccc(SC(F)F)cc1	59.1%	-4.8%	13.8*	40.2	19.2%
Oc1c(Cl)cc(Cl)cc1/C=C/c1ccc2cccc(O)c2n1	-20.9%	0.6%	7.3	31.2	-29.2%
SMILES	Pf growth 96h	LmPK inhibitor	CHX counter	Shiga toxin inh	Pf growth 48h
Cc1ccc(-c2nnc(SCC(=O)N/N=C/c3ccc(C(=O)O)cc3)n2C2CCCCC2)cc1	1.3%	2.1%	-6.5	-6.3	-1.1%
O=C(Nc1nc(-c2ccc(F)cc2)cs1)c1cccnc1	-5.9%	9.1%	12.7	15.0	-14.7%
COc1ccc(C(=O)c2ccc(-c3ccc(OC)cc3)nc2)cc1	30.8%	-4.1%	-1.4	27.0	28.3%
CCCN(C(=O)c1cn(C)c(=O)c2ccccc12)c1ccccc1C	32.6%	-3.6%	-1.7	2.1	x
Cc1cc(C(=O)CCl)c(C)n1CCc1ccc(Cl)cc1	8.28µM*	-2.4%	11.2	32.5	u
Cc1cccc(S(=O)(=O)Nc2ccc(-c3ccc4nncn4n3)cc2)c1	5.4%	x	x	x	u
Cc1nc2nc(C)c(NS(=O)(=O)c3ccc4c(c3)CCCC4)c(=O)n2[nH]1	30.7%	1.4%	-3.5	-5.7	u
COc1cc(CNc2ccc(O)cc2)cc(Br)c1OCc1ccccc1F	u	0.1%	1.3	5.2	u
O=C(O)c1c2c(nc3ccccc13)/C(=C/c1ccc(OC(F)F)cc1)CCC2	7.0%	8.9%	22.7*	57.9*	26.6%
CC(=O)Nc1cccc(C(=O)OCC(=O)Nc2ccc(Cl)cn2)c1	5.8%	x	x	x	48.8%
Clc1ccc(-n2cc(-c3ccc(Br)cc3)[n+]3c2CCCCC3)cc1	u	4.2%	0.7	6.8	u
Cc1cc(C(=O)N2CCc3ccccc3C2)no1	29.0%	-2.3%	18.9*	13.0	23.3%
CCc1ccc(NC(=O)CCS(=O)(=O)c2ccc(Cl)cc2)cc1	42.0%	3.7%	5.6	25.4	14.6%
CCc1ccc(CNC(=O)c2ccc3nc(C4CCCCC4)oc3c2)nc1	-5.6%	1.0%	46.0*	32.6*	u
O=C(CC1C(=O)NCCN1Cc1cccc(Oc2ccccc2)c1)NCCc1cnccn1 (centres undefined)	u	-1.0%	4.4	29.0	-1.2%
CCOc1ccccc1CNC(=O)C1CCCN(c2nnc(C)c3c(C)n(-c4ccccc4)nc23)C1 (centres undefined)	38.3%	-1.3%	6.4	7.1	13.1µM*
Oc1c(Cl)cc(CN2CCCCC2)c2cccnc12	1.4%	-1.7%	-0.8	-5.5	3.7µM*
C#CC1CCCCC1NC(=O)Nc1cnccc1C(F)(F)F (centres undefined)	0.3%	2.1%	-1.2	-5.1	-12.6%
COc1ccccc1CNc1nc(=S)[nH]c2cc(OC)c(OC)cc12	1.4%	0.2%	23.2*	48.4*	u
CC(C)Nc1ncnc2c1cnn2-c1ccc(Cl)cc1	247.0%	4.6%	21.4*	31.0*	97.7%
O=C(c1sc2ccccc2c1Cl)N1CCC2(CC1)OCCO2	-2.9%	5.3%	11.5*	17.4	26.2%
Cc1nc(-c2ccccc2)sc1C1(C)CC(c2ccc(C#N)cc2)=NO1 (centres undefined)	19.6%	-2.7%	-1.6	-4.4	8.1%
CCn1nc(C)c(CNC(=O)c2cc(COc3cncc(Cl)c3)on2)c1C	-25.0%	-0.4%	10.8	-11.5	u
CC1CN=C(NC(=O)c2cccc([N+](=O)[O-])c2)S1 (centres undefined)	-6.5%	-8.9%	28.4*	26.0*	145.2%
